About 79,000 compounds went through this panel and 15% of them were active in at least one assay; those are over-represented in the sample as a whole. Values without a mark were called inactive. Calls of active or inactive are those of the source. Cut-off read from the data, not from the text of the source: active = growth inhibition above about 70%; inactive = the rest.
Key:
[1] = NCI Yeast Anticancer Drug Screen. Data for the rad50 strain (AID 155);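 note: 0% = growth of vehicle-only cultures of the same strain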; conditions: S. cerevisiae rad50 strain growth inhibition; at 50.0 µM; active compounds read high
How it was run: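 A DNA repair-deficient yeast mutant serves as the test organism; compound-induced growth inhibition is calculated against vehicle-treated cells.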

[2] = NCI Yeast Anticancer Drug Screen. Data for the mec2-1 strain (AID 157); conditions: S. cerevisiae mec2-1 strain, at 50.0 µM, active compounds read high
How it was run: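 Vehicle-treated cultures served as reference for growth inhibition of compound-exposed mec2-1 yeast.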

[3] = NCI Yeast Anticancer Drug Screen. Data for the sgs1 mgt1 strain (AID 161);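 note: 0% = growth of cultures given vehicle only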; conditions: S. cerevisiae sgs1 mgt1 strain, at 50.0 µM, active compounds read high
How it was run: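 Inhibition of yeast growth, normalised to vehicle-treated controls, is reported for a strain bearing genetic alterations in DNA damage repair.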

[4] = NCI Yeast Anticancer Drug Screen. Data for the cln2 rad14 strain (AID 165);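 note: 0% = growth equal to vehicle treated cultures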; conditions: S. cerevisiae cln2 rad14 strain, at 50.0 µM, active compounds read high
How it was run: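 Each compound was tested on cln2 rad14 yeast. Inhibition of growth was calculated against vehicle-exposed controls.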

[5] = NCI Yeast Anticancer Drug Screen. Data for the bub3 strain (AID 167); conditions: S. cerevisiae bub3 mutant strain, at 50.0 µM, active compounds read high
How it was run: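 Inhibition values come from growth of compound-treated mutant yeast normalised to vehicle-treated controls.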

[6] = NCI Yeast Anticancer Drug Screen. Data for the mlh1 rad18 strain (AID 175); conditions: S. cerevisiae mlh1 rad18 strain growth inhibition; at 50.0 µM; active compounds read high
How it was run: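 Vehicle-treated cultures served as the reference for growth inhibition in a yeast strain carrying DNA damage repair alterations exposed to each compound.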

Row | Structure (SMILES) | growth inhibition [1] | growth inhibition [2] | growth inhibition [3] | growth inhibition [4] | growth inhibition [5] | growth inhibition [6]
1 | C/C=C(\C)c1cc(O)c(C)c2c1Oc1cc(O)c(Cl)c(C)c1C(=O)O2 | 92.5% (active) | 94.8% (active) | 93.9% (active) | 92.3% (active) | 93.5% (active) | 92.5% (active)
2 | Cc1nc(Nc2ccccc2C)c2ccsc2n1 | 41.3% | 49.5% | 43.2% | 75% (active) | 51.2% | 48%
3 | N#CCC(=O)N/N=C1/C(=O)N(c2cc(Cl)ccc2Cl)C(=O)C(=O)C1c1nc2ccccc2s1 (configuration not stated) | 42.8% | 27.8% | 38.1% | 19.9% | -0.5% | 51%
4 | C=C(COC(=O)C(C)C)[C@H]1Oc2ccc(C(C)=O)cc2[C@@H]1OC(=O)C(C)C | -11.5% | -3.9% | -15.9% | -9.55% | 0.45% | -23.1%
5 | CCOC(=O)Nc1ccc(S(=O)(=O)c2ccc(Nc3ccnc4cc(Cl)ccc34)cc2)cc1 | 17.1% | 10.2% | 27.2% | -35.8% | 5.45% | 47.8%
6 | CCN(CC)c1ccc(C=O)cc1 | 6.8% | -11.1% | -36.5% | -6.4% | 13.2% | -11.1%
7 | COc1ccc(O)c2c(=O)ccccc12 | 8.5% | 7.15% | -3% | -13.8% | 5.4% | 5.55%
8 | CC(O)CCNC(=O)c1ccccc1 (configuration not stated) | -10.4% | -16.2% | -11.3% | -25.8% | -13.3% | -5%
9 | O=CNc1cc([N+](=O)[O-])ccc1OCc1ccccc1 | 13.6% | 1.6% | -0.75% | 4.6% | 12.2% | -21.9%
10 | Clc1ccc(SCc2csc(-c3ccc(Cl)cc3)n2)cc1 | -27.5% | -41.8% | -19.1% | -27.8% | -6.8% | -29.8%
11 | CC(=O)[C@H]1[C@H](C)C[C@H]2[C@@H]3CCC4=CC(=O)CC[C@]4(C)[C@@]3(F)C(=O)C[C@@]21C | -5.45% | 1.2% | -3.3% | -28.4% | 6% | 4%
12 | CC(C)(C)/C(=N\[N+](C)(C)C)c1ccccc1 | 7.85% | 6.4% | 0.4% | -1.3% | 6.8% | 10.6%
13 | COc1cccc(N(CN2C(=O)CCC2OC)C(C)=O)c1 (configuration not stated) | 4.2% | 7.35% | 12.9% | 19.3% | -7.35% | -31.4%
14 | C[C@]12CCC(=O)C=C1CC[C@@H]1[C@@H]2C(=O)C[C@@]2(C)[C@H]1CC[C@]2(O)C(=O)C=O | -5% | -1.4% | 13.8% | 16.9% | -10.8% | 2.45%
15 | CC1(n2[nH]c(=O)n(-c3ccccc3)c2=O)Cn2c(=O)n(-c3ccccc3)c(=O)n2-c2ccccc21 (configuration not stated) | -49.2% | -0.3% | -1% | 18.7% | -5.2% | 9.1%
16 | CCNC(=O)OCCN(CCOC(=O)NCC)CCc1ccccc1 | 8.7% | 9.15% | 15.5% | -7.75% | -17.4% | 6.3%
17 | COC(=O)C1=C(CO)C2C=CC1C2 (configuration not stated) | 3.25% | 26.1% | -1.1% | 6.55% | 6.15% | 6.7%
18 | CC(=O)OCCCC(=O)Nc1cc([N+](=O)[O-])ccc1OCc1ccccc1 | 12.4% | -3.35% | 3.45% | -6.35% | 5.7% | 8.45%
19 | CCC(C#N)(C(=O)OC)/C(C)=C/C(C)C (configuration not stated) | 7.95% | -13.2% | -3.45% | -7.25% | -26.9% | -25.1%

Row | Structure (SMILES) | growth inhibition [1] | growth inhibition [2] | growth inhibition [3] | growth inhibition [4] | growth inhibition [5] | growth inhibition [6]
20 | CC(C)=CCc1ccc2c(c1)CCCN2C | -44.4% | -22.1% | -17.4% | -47% | 20.9% | 1.15%
21 | CN(C)Cc1ccc(-c2cc3onc(-c4ccccc4)c3c(=O)n2C)cc1 | -22.9% | -13.1% | -29.5% | -8.4% | -28% | 2.5%
22 | Cc1cccc(C)c1NC(=S)/N=C/C1=C(O)c2ccccc2C1=O | -36.8% | -17.2% | -10.2% | 13.8% | -7.5% | 23.6%
23 | CCSCC(C)C(=O)OC (configuration not stated) | -26.6% | -0.4% | -14.3% | 23.6% | 2.85% | -40.3%
24 | C/C(CC(=O)NCCc1ccccc1)=N\NS(=O)(=O)c1ccc(C)cc1 | 37.1% | -6.6% | 10.2% | 28.3% | -4.2% | 8%
25 | C=CCCCCCCCCCCCCCC | -0.85% | -2.3% | -4% | 10% | -7.5% | 26.9%
26 | CC1(C)C=C(C(=O)ON2C(=O)CCC2=O)C(C)(C)N1O | -4.85% | -25.9% | -14.5% | 12.7% | -19.1% | -16.1%
27 | O=C(Cc1ccccc1)c1ccc(OCC(O)CN2CCN(c3ccccc3)CC2)cc1 (configuration not stated) | 97.7% (active) | 98.1% (active) | 99.3% (active) | 93.4% (active) | 84.1% (active) | 96.3% (active)
28 | O=C(O)c1cccc(F)c1C(=O)O | -4.5% | -3.65% | -1.5% | -20.4% | -2.95% | 7.3%
29 | CC(=O)NC1CC(C)(C)NC(C)(C)C1 | -18.6% | -30.2% | 3.45% | 10.5% | 0.5% | -9.25%
30 | Cc1ccccc1C(C#N)/C(=N/NC(=O)C(=O)NN)C(=O)Nc1cccc(C(F)(F)F)c1 (configuration not stated) | 34.1% | 10.9% | 14.2% | 23.1% | 0.25% | 21.8%
31 | O=C(SCc1ccccc1)N(c1ccccc1)c1ccccc1 | -0.55% | 11.9% | 0% | 22.4% | 12.4% | 5.3%
32 | NC(=O)c1cc([N+](=O)[O-])cnc1Sc1ncccn1 | 40.8% | 14.9% | 21.7% | 18.2% | 29.9% | 44.6%
33 | CCCCCCCC(=O)OCC1OC(n2cc(F)c(=O)[nH]c2=O)C(NC(=O)OCc2ccccc2)C(OC(=O)CCCCCCC)C1O (configuration not stated) | 20.2% | 4.05% | 13.4% | 14.3% | 0.35% | 38.3%
34 | C/C(=N/NC(=S)N1CCCCCC1)c1ccccc1O | -63.5% | -40.4% | 5.6% | 45.4% | -12.8% | 34.8%
35 | CCN(CC)CCOc1cc(C(C)C)ccc1C | 76% (active) | 63.5% | 63.5% | 76.2% (active) | 40.5% | 78.2% (active)
36 | CCOC(=O)C(CO)NC(=O)c1cnc2ccccc2c1 (configuration not stated) | 16.4% | 1.65% | 13.1% | -29.8% | -30.4% | 12.8%
37 | O=C1c2cc3c(cc2CC12Cc1cc4c(cc1C2)CCC4)CCC3 | -14.6% | 1.4% | -8% | 7.45% | -3% | -1.35%

Reference: PubChem BioAssay (NCI)
